# According to PubChem BioAssay AID2547 (National Center for Advancing Translational Sciences (NCATS), 2010):
# The other results are listed elsewhere or left out. Inconclusive results are not listed. Values without a mark were called inactive. The source made the active and inactive calls. Calls follow the shape of the dose curve; as a rule, active = well fitted inhibition curve with a large enough effect; inconclusive = small, poorly fitted or top-dose-only effect; inactive = flat fitted curve, though single readings scatter.
# Experiment: Secondary Assay for Inhibitors of Human Galactokinase (GALK): HEK-293 Cell Viability Assay
# Conditions: HEK-293 viability, ATP luminescence (CellTiter-Glo), 24/48 h; series mostly up to 46.1 µM; activity change, negative = cytotoxicity: at the top concentration
# Protocol: NIH Molecular Libraries Probe Production Centers Network [MLPCN] NIH Chemical Genomics Center [NCGC] MLPCN Grant: R03 MH085689-01 Assay Submitter (PI): Kent Lai (University of Utah School of Medicine, 50 N Mario Capecchi Drive, Salt Lake City, UT 84132) NCGC Assay Overview Cytotoxicity of the active compounds in the GALK qHTS screen (AID 1868) was assessed using the CellTiter-Glo Luminescent Cell Viability Assay kit (Promega, USA) in the HEK-293 (ATCC) cell line. CellTiter-Glo measures the intracellular ATP present in metabolically active cells using Ultra-Glo as the luciferase to detect ATP levels. In brief, the luciferase in the buffer catalyzes the oxidation of luciferin to oxyluciferin and light which is dependent on ATP. […] Wells treated with various concentrations of cycloheximide (Sigma) and DMSO, and wells with media alone were used as positive and negative controls, respectively. […] [1] http://www.promega.com/tbs/tb288/tb288.pdf
# NCGC Assay Protocol Summary: HEK-293 cells were grown in a flask up to 80% confluence. Cells were trypsinized, washed, and resuspended in MEM Eagle + 10% FBS + 1% pen-strep media at a concentration of 120 cells/uL. Five uL/well of cell solution was dispensed into a 1536-well assay plates (Greiner, solid white medium-binding plates) with Aurora Discovery BioRAPTR Flying Reagent Dispenser (FRD; Beckton-Dickenson). Cells were pre-incubated at 37 degree Celsius, 5% CO2 for four hours. Compound and control solutions (23nL) were then transferred to the assay plate using the Kalypsys 1536-pin tool. Assay plates were re- incubated at 37 degree Celsius, 5% CO2. After 24 or 48 hours, five uL of CellTiter Glo detection reagent was added. Luminescence signal was read with Perkin Elmer ViewLux plate reader after 30 min room temperature incubation.
# % is scaled to controls: 0 for no effect and ±100 for the full control effect; potency is read from the fitted curve at half-maximal effect.
Structure (SMILES),Potency,"activity change, negative = cytotoxicity"
CCOC(=O)c1c(C)[nH]c2c1-c1ccccc1C(=O)C2=O,11.2 µM (active),
O=C1Nc2ccc([N+](=O)[O-])cc2C1=Nc1cccc(CO)c1,,-8.73%
N#Cc1c(N2CCCCC2)nc(N)c2c(N)nc(SCC(=O)O)cc12,,-0.364%
N#C/C(=C(/O)Cc1cccc2ccccc12)c1nc2ccccc2s1,,-2.32%
COc1cccc2cc(-c3cc(=O)oc4cc(C)c(O)cc34)oc12,,3.01%
O=C(Nc1nnc(S(=O)(=O)N2CCOCC2)s1)c1cccc(Br)c1,,-11%
O=C1CCCC2=C1[C@@]1(CCC(c3ccccc3)C1)N=C(Nc1nc3ccccc3o1)N2 (some centres undefined),,-26.3%
CCS(=O)(=O)C1=NSC2=NC(=O)/C(=C\c3ccc(OS(=O)(=O)c4ccccc4)cc3)C(=N)N21,,2.94%
Oc1c(Cl)cc(Cl)c(Cl)c1Cc1c(O)c(Cl)cc(Cl)c1Cl,7.91 µM (active),
